Experimental data reported in the supplement of paper PMC6555819.

Columns and labels:
Assay in all cases: PBM binding z-score (relative to random genomic background probes); higher = stronger binding; sequences stand for … in GC…GCGATTGACAGCGTAGAATGAAGG
[1] = test system: FXR:RXRa (NR concentration 270 nM, RXRa partner concentration 90 nM)
Outline: (§1)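 Regression normalization was applied to scanned fluorescence from custom Agilent 4×180K protein-binding microarrays. Before scanning, arrays were incubated 1 h with ligand-free nuclear receptor dimers, and binding was detected with antibodies against each partner (one per run). Binding z-scores use the random background probes as reference.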

[2] = test system: LXRa:RXRa (NR concentration 270 nM, RXRa partner concentration 90 nM)
Outline: as §1

[3] = test system: LXRa homodimer (NR concentration 270 nM)
Outline: as §1

[4] = test system: LXRb:RXRa (NR concentration 270 nM, RXRa partner concentration 90 nM)
Outline: as §1

[5] = test system: LXRb homodimer (NR concentration 270 nM)
Outline: as §1

[6] = test system: PPARa:RXRa (NR concentration 270 nM, RXRa partner concentration 90 nM)
Outline: as §1

[7] = test system: PPARg:RXRa (NR concentration 180 nM, RXRa partner concentration 90 nM)
Outline: as §1

[8] = test system: PPARg:RXRa 270nM:90nM, anti-RXR (NR concentration 270 nM, RXRa partner concentration 90 nM)
Outline: as §1

[9] = test system: PPARg:RXRa 30nM:10nM, anti-RXR (NR concentration 30 nM, RXRa partner concentration 10 nM)
Outline: as §1

[10] = test system: PPARg:RXRa 90nM:30nM, anti-RXR (NR concentration 90 nM, RXRa partner concentration 30 nM)
Outline: as §1

[11] = test system: PPARg:RXRa DBDmut IVT, anti-RXR (DBD mutation: RXRa K156A/R161A, NR concentration 270 nM, RXRa partner concentration 90 nM)
Outline: as §1

[12] = test system: PPARg:RXRa IVT, anti-PPARg (NR concentration 270 nM, RXRa partner concentration 90 nM)
Outline: as §1

[13] = test system: PPARg DBDmut:RXRa IVT, anti-PPARg (DBD mutation: PPARg1 K132A/R137A, NR concentration 270 nM, RXRa partner concentration 90 nM)
Outline: as §1

[14] = test system: PPARg DBDmut IVT, anti-PPARg (DBD mutation: PPARg1 K132A/R137A, NR concentration 270 nM)
Outline: as §1

[15] = test system: PPARg homodimer (NR concentration 180 nM)
Outline: as §1

[16] = test system: PXR:RXRa (NR concentration 270 nM, RXRa partner concentration 90 nM)
Outline: as §1

[17] = test system: PXR homodimer (NR concentration 270 nM)
Outline: as §1

[18] = test system: RARa:RXR (NR concentration 270 nM, RXRa partner concentration 90 nM)
Outline: as §1

[19] = test system: RARa homodimer (NR concentration 270 nM)
Outline: as §1

[20] = test system: RARb:RXRa (NR concentration 270 nM, RXRa partner concentration 90 nM)
Outline: as §1

Sequence | PBM binding z-score [1] | PBM binding z-score [2] | PBM binding z-score [3] | PBM binding z-score [4] | PBM binding z-score [5] | PBM binding z-score [6] | PBM binding z-score [7] | PBM binding z-score [8] | PBM binding z-score [9] | PBM binding z-score [10] | PBM binding z-score [11] | PBM binding z-score [12] | PBM binding z-score [13] | PBM binding z-score [14] | PBM binding z-score [15] | PBM binding z-score [16] | PBM binding z-score [17] | PBM binding z-score [18] | PBM binding z-score [19] | PBM binding z-score [20]
CCTGCTAGGTCAATGGTGAGCTAAAGCAGCTCGC | 2.56 | 1.58 | -0.54 | 0.808 | -0.0982 | 2.57 | 2.46 | 2.99 | 1.2 | 2.5 | 4.2 | 3.22 | -0.736 | -0.744 | 0.822 | 0.37 | -0.961 | 1.09 | -0.333 | 3.51
AATACAGAGTCACTAGGCCAGAGTAGGTACGAAT | -0.115 | -0.0616 | -0.358 | -0.555 | -0.252 | 0.626 | 1.31 | 0.617 | 0.184 | 0.718 | 0.648 | 1.74 | 1.31 | 0.135 | 0.238 | -0.343 | -0.0346 | -0.415 | 0.249 | 0.141
ATACCAAGGGGATCGTGAGGTCGTTGATACTAAC | 0.492 | 0.487 | 0.291 | 1.26 | -0.272 | 0.97 | 0.267 | -0.0276 | -0.375 | -0.365 | -0.449 | -0.121 | -0.0494 | 0.0346 | -0.227 | 1.68 | 0.87 | 1.52 | -0.222 | 0.379
CCATACGGGTCACGAGGTTATAGCACGACGAGCG | 6.99 | 4.32 | 0.528 | 3.79 | -0.0225 | 5.93 | 7.19 | 6.47 | 3.55 | 5.37 | 3.91 | 5.41 | 1.88 | 0.373 | 2.89 | 4.5 | 0.355 | 5.93 | 1.79 | 4.62
TCATACAGGTGAAGGTAACTCAGGTACGCAGTCG | 1.02 | 2.17 | 0.186 | 1.18 | 0.221 | 1.68 | 1.3 | 2.39 | 3.72 | 3.04 | 3.17 | 2.45 | 0.347 | 1.84 | 1.14 | 0.814 | 0.508 | 1.31 | 0.817 | 1.26
CGCCAAAGTTCAAGGTAACGTAACAGAAAGCAGC | 6.49 | 5.62 | 3.2 | 3.55 | 0.961 | 5.17 | 4 | 4.83 | 1.8 | 3.27 | 0.89 | 1.7 | 0.701 | 0.562 | 1.95 | 4.18 | 2.34 | 3.4 | 1.12 | 5.28
AGAATGAGGTTACCAAATATCAGGGAAACGCTTG | 1.57 | 2.74 | -0.144 | 1.81 | -0.351 | 3.3 | 2.58 | 2.84 | 1.07 | 2.04 | 4.3 | 3.78 | 1.63 | 0.617 | 0.301 | 1.05 | 0.00391 | 1.77 | -0.0256 | 2.1
GCTTACGTGTCAAAGGTTATAGCATGAATAGAAT | 3.42 | 3.02 | -0.0204 | 2.94 | -0.0977 | 5.34 | 9.21 | 8.05 | 7.61 | 9.07 | 1.72 | 3.96 | 0.407 | 0.944 | 3.44 | 2.98 | -0.204 | 4.56 | 0.318 | 2.14
CCGACTGGGGTAAGGTTACCATAACGCACAGCCA | 0.62 | 1.11 | -0.0991 | 1.31 | -0.565 | 2.14 | 2.11 | 2.5 | 0.595 | 1.71 | 1.25 | 2.26 | -0.489 | -1.25 | 0.783 | 0.899 | -0.126 | 1.55 | 0.484 | 1.3
TCTTATAGGTAAAAGGTGAAAGTCGGTGTGGTAA | 2.14 | 2.25 | 0.401 | 2.19 | 0.39 | 5.39 | 8.99 | 8.57 | 8.65 | 9.86 | 5.43 | 5.26 | 1.47 | 1.32 | 3.07 | 1.92 | 0.675 | 3.31 | 1.6 | 2.21
AGTCAAAGTTCACTAGGTGACGTAAGATTCAGCT | 5.44 | 5.36 | 3.15 | 3.09 | 0.835 | 5.06 | 7.82 | 7.04 | 3.81 | 6.5 | 3.75 | 6.05 | 1.29 | 0.955 | 3.29 | 4.22 | 2.57 | 3.34 | 1.67 | 4.87
CGAACTAGGTCATTGACAGGACACTGAATAGTAA | 4.3 | 3 | 0.64 | 2.25 | 0.377 | 4.54 | 7.31 | 6.14 | 3.7 | 5.66 | 8.02 | 7.96 | 2 | 1.46 | 2.02 | 1.66 | 0.493 | 2.18 | 0.218 | 3.69
TCTTGTAAATCAAAGGTTAAGAAAGCCGAAGCCT | 1.34 | 2.53 | 0.811 | 1.94 | 0.621 | 3.08 | 3.23 | 5.39 | 4.93 | 5.88 | 1.48 | 1.25 | 0.212 | 0.506 | 1.05 | 1.42 | -0.311 | 2.32 | 0.632 | 1.87
ATCGAAAGGTCGTGAGGTGAGGATACAGAAAGGC | 5.69 | 4.09 | 0.323 | 3.37 | 0.581 | 5.08 | 4.41 | 4.73 | 1.86 | 3.51 | 0.406 | 2.89 | 1.55 | 0.615 | 2.28 | 3.3 | 0.684 | 4.61 | 1.12 | 4.13
ATATGTAGGTTAGCTGGGTTCATTCAGACTAGGC | 1.75 | 4.53 | 2.19 | 2.2 | 0.361 | 3.76 | 4.18 | 3.74 | 1.75 | 2.89 | 6.03 | 6.16 | 1.92 | 2.15 | 2.07 | 6.34 | 7.23 | 2.56 | 1.06 | 1.35
TCATATAGGTAAATGCTAGGTGAAAGTCCGATCT | 1.23 | 1.02 | 0.256 | 0.834 | -0.0467 | 1.43 | 1.09 | 2.44 | 3.65 | 3.19 | 3.92 | 2.74 | 1.21 | 1.03 | 0.763 | 0.713 | 0.387 | 1.07 | 1.52 | 0.642
TCTTGTAGATCAAGCACGTTAAGAAAGCCTGAGT | 0.465 | 0.232 | -0.171 | 0.106 | -0.495 | 0.484 | -0.254 | 1.12 | 2.5 | 1.97 | 1.73 | 0.108 | 0.449 | 0.566 | 0.56 | 0.445 | -0.148 | 0.501 | -0.338 | -0.035
CTCGAAATGTCGGTTGAGGTGAGTATACGGATAA | 0.47 | -0.279 | -0.308 | -0.214 | 0.0912 | 0.0141 | 0.0414 | 0.218 | 0.0305 | -0.0265 | -0.0159 | 0.503 | 0.298 | 0.408 | 0.0152 | 0.0277 | -0.637 | 0.341 | -0.1 | 0.334
ATACGAAGGTGATCGTGAGGTCGTTGATACTAAC | 1.79 | 1.18 | 0.283 | 0.729 | -0.403 | 1.47 | 0.5 | 0.532 | 0.382 | 0.531 | 0.525 | 0.827 | 0.418 | -0.452 | 0.589 | 2.82 | 1.23 | 2 | 0.134 | 1.29
